A350 autofl: compounds fluorescent in Alexa 350 spectral region; Compound autofluorescence, 340/450 nm, Alexa 350 dye-equivalents; hits give high values; hit rate 11% among 59,000; max dye-equivalent concentration, M; AID 590; in the data active means max dye-equivalent concentration above about 10 nM; inconclusive means mostly about 1.1 nM to 9.6 nM
HSD17B inh: blocks hydroxysteroid 17-beta dehydrogenase activity; Q99714; Potency, µM (series often up to 57.1 µM), for the others: at the top dose activity change, negative = inhibition, actives largely listed as inhibitors; recombinant HSD17B10, NADH fluorescence kinetic; AID 893; hit rate 7.6% among 75,000;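 further: the protocol describes HADH2 (HSD17B10) and not the HSD17B4 of the title; potency means the concentration at half of the fitted maximal effect; on the % scale 0 is the no-effect control and ±100 the full control effect; nearly all actives have a fitted effect of over 70% in size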
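Enzyme plus compound, 15 min room temperature; substrate mix added (NAD+ 1 mM, beta-hydroxybutyryl-CoA 90 uM final); plates read kinetically for NADH fluorescence. HADH2 was His-tagged, E. coli-derived, 20 nM.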
4-MU autofl: 4-MU region autofluorescence | compound autofluorescence, 340/450 nm, 4-MU equivalents; hits give high values | max dye-equivalent concentration, M | hit rate 11% among 59,000; in the data active means max dye-equivalent concentration above about 10 nM; inconclusive means mostly about 1.1 nM to 9.6 nM
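Compounds in 100 mM Tris, pH 8.0, sat 15 min at room temperature before fluorescence was read at 340 nm excitation/450 nm emission; a per-plate six-point 4-MU standard curve converted signals to dye-equivalent concentration at each compound concentration.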
AID923: qHTS Assay for Allosteric/Competitive Inhibitors of Caspase-1: Spectroscopic Profiling in AFC Spectral Region; compound fluorescence, AFC spectral region (405/520 nm); Potency, µM (series often up to 57.5 µM), for inactives: at the top dose fluorescence increase, most hits filed as activators; hit rate 1.1% among 75,000; AID 923, 2007; further: potency means the concentration at half of the fitted maximal effect; 0% is about no effect
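Baseline compound fluorescence (AFC region, 405 nm ex/520 nm em) taken from the intercept of kinetic reads with 50 nM caspase-1 and 5 uM Ac-WEHD-AFC; normalized to an on-plate AFC standard curve; compounds titrated up to 57 uM.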
HADH2 inh: blocks human hydroxyacyl-CoA dehydrogenase type II | Q99714 | recombinant HADH2, NADH fluorescence, beta-hydroxybutyryl-CoA | Potency, µM (doses to about 57.1 µM), without a hit: at the highest dose activity change, negative = inhibition, usual class: inhibitors | hit rate 3.4% among 73,000; further: potency means the concentration at half of the fitted maximal effect; on the % scale 0 is the no-effect control and ±100 the full control effect; nearly all actives have a fitted effect of over 60% in size
Target sequence (Q99714 whole entry, looked up, one chain of several): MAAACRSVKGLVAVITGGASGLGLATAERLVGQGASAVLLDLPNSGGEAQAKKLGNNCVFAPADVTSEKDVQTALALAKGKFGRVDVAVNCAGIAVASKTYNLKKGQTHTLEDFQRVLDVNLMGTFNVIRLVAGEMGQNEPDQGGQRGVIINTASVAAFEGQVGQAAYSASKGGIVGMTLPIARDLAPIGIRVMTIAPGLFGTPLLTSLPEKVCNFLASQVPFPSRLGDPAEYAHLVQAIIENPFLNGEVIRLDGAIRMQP
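Activity measured as NADH fluorescence gain (360/450 nm), taken as the change between first and last reads of a 4-min kinetic run. Conditions: pH 9.0 Tris buffer, 20 nM E. coli-expressed His-tagged enzyme, 1 mM NAD+, 90 uM beta-hydroxybutyryl-CoA; 15-min compound preincubation.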
Numbers without * were called inactive; ! = not confirmed by another sample; [ ] = dose if it differs, or a comment. The list is not random: actives were taken first. Their share in the collection is about 13%. Unless noted, the call rests on the fitted dose curve; in most records, active means well fitted curve in the direction sought with a large enough effect; inconclusive means small, poorly fitted or top-dose-only effect, or another doubt; inactive means no such curve, though single readings can be large; an effect the other way counts as inactive or inconclusive.

For O=C(COC(=O)c1cc(S(=O)(=O)N2CCOCC2)ccc1O)NCC1CCCO1 (stereo unspecified) the results were A350 autofl 1.2e-08M*, HSD17B inh 32µM*, 4-MU autofl 1.1e-08M*, AID923 -3% and HADH2 inh 1%.
`CCOC(=O)C1CCCN(c2nc3ccccc3nc2C(C#N)C(=O)OCC)C1` (stereo unspecified) gave A350 autofl 5.4e-08M*, HSD17B inh 8%, 4-MU autofl 3.9e-08M*, AID923 19% and HADH2 inh 3%.
CCCn1c(NC(=O)c2ccc(Cl)c(S(=O)(=O)N3CCCC3)c2)nc2ccccc21 was read as A350 autofl 6.1e-08M*, HSD17B inh 32µM*, 4-MU autofl 6.5e-08M*, AID923 3% and HADH2 inh 25µM*.
For Brc1ccc(-c2nn3c(-c4ccncc4)nnc3s2)o1 the results were A350 autofl 6.2e-08M*, HSD17B inh -8%, 4-MU autofl 5.4e-08M*, AID923 2% and HADH2 inh inconclusive.
Screening c1c2c(cc3sc(N4CCOCC4)nc13)OCO2 returned A350 autofl inactive, HSD17B inh inconclusive, 4-MU autofl inactive, AID923 1% and HADH2 inh 10µM*.
Screening CCC/C=C(\CCC)C(NC(=O)c1ccco1)c1ccc(C(=O)OC)cc1 (stereo unspecified) returned HSD17B inh -15%, AID923 -1% and HADH2 inh 9%.
For CCOC(=O)C1CCCN(c2ncnc3c2oc2ccccc23)C1 (stereo unspecified) the results were A350 autofl inconclusive, HSD17B inh 4%, 4-MU autofl inconclusive, AID923 1% and HADH2 inh 4%.
`Cn1c(=O)c(C(=O)COC(=O)c2cc(-c3ccccc3)nc3ccccc23)c(N)n(Cc2ccccc2)c1=O` gave HSD17B inh inconclusive and AID923 4%.
c1ccc(N2CCN(c3nc4cc5c(cc4s3)OCO5)CC2)cc1 was read as A350 autofl inactive, HSD17B inh -12%, 4-MU autofl inactive, AID923 -3% and HADH2 inh 7.9µM*.
`COCC(=O)N1CCC2(CC1)CN(c1ccccn1)C2` gave A350 autofl inactive, HSD17B inh 25µM*, 4-MU autofl inactive, AID923 1% and HADH2 inh 19%.
COCCCNS(=O)(=O)c1ccccc1 was read as HSD17B inh 1%, AID923 -3% and HADH2 inh 5%[11.4 µM].
`COc1cc2c(cc1OC)-c1cc(OCCN3CCOCC3)nc(=O)n1CC2` gave A350 autofl 2.9e-07M*, HSD17B inh 25µM*, 4-MU autofl 5.3e-07M*, AID923 7% and HADH2 inh 3.2µM*.
COc1cc2c(cc1OC)-c1cc(NCc3ccccn3)nc(=O)n1CC2 was read as A350 autofl 2.3e-07M*, HSD17B inh 32µM*, 4-MU autofl 1.7e-07M*, AID923 3% and HADH2 inh 25µM*.
Screening Clc1ccc(-c2nnc3sc(-c4ccccn4)nn23)cc1 returned A350 autofl inactive, HSD17B inh 11%, 4-MU autofl inactive, AID923 1% and HADH2 inh -6%.
N[C@@H](CO)C(=O)NNCc1ccc(O)c(O)c1O was read as A350 autofl 6.2e-08M*!, HSD17B inh -14%[25.6 µM], 4-MU autofl 6.5e-08M*!, AID923 1%[25.7 µM] and HADH2 inh 0.79µM*.
`N#Cc1c(N2CCCCC2)nc(N2CCCCC2)c2c1CCN(Cc1ccccc1)C2` gave A350 autofl 2.1e-07M* and 4-MU autofl 1.9e-07M*.
For N#CC1(O)CCCCC1 the results were HSD17B inh 6%, AID923 0% and HADH2 inh 10%.
`CS(=O)(=O)Nc1cccc(-c2ccc3ncnc(NCc4cccnc4)c3c2)c1` gave A350 autofl inactive, HSD17B inh inconclusive, 4-MU autofl inactive, AID923 -1% and HADH2 inh 8%.
Screening CCOC(=O)C1CCCN(c2nc3ccccc3nc2C(C#N)C(=O)OC(C)COC)C1 (stereo unspecified) returned A350 autofl 1.5e-08M* and 4-MU autofl 1.1e-08M*.
`Cc1noc(C)c1C(=O)N1CCC2(CC1)CN(Cc1cc(C(F)(F)F)cc(C(F)(F)F)c1)C2` gave A350 autofl inactive, HSD17B inh 1%, 4-MU autofl inactive, AID923 0% and HADH2 inh -2%.
CC(C)[C@@H]1NC(=O)[C@H](CCCCN)NC(=O)[C@H](Cc2c[nH]c3ccccc23)NC(=O)[C@H](Cc2ccc(O)cc2)NC(=O)[C@H](C)N(C)C(=O)[C@H](Cc2ccccc2)NC1=O was read as A350 autofl inactive, HSD17B inh 6%, 4-MU autofl inactive, AID923 -3% and HADH2 inh 12%.
`CS(=O)(=O)Nc1cccc(-c2nc(N3CCNCC3)c3ccccc3n2)c1` gave A350 autofl inconclusive, HSD17B inh -14%, 4-MU autofl inactive, AID923 -1% and HADH2 inh 13%.
Screening O=C(O)[C@H]1CCCN(CCC=C(c2ccccc2)c2ccccc2)C1 returned A350 autofl inactive, HSD17B inh -2%, 4-MU autofl inactive, AID923 -3% and HADH2 inh inconclusive.
CC(=O)OC[C@@H]1O[C@@H](O/N=C2/C[C@@H](O)[C@@H](O)[C@@H]3[C@@H]4C(=O)N(C5CCCCC5)C(=O)[C@H]4CC[C@H]23)[C@H](OC(C)=O)[C@H](OC(C)=O)[C@@H]1OC(C)=O was read as HSD17B inh 2%[11.4 µM], AID923 -2%[11.5 µM] and HADH2 inh 5%[11.4 µM].
For Cn1c(C(=O)N2CCc3ccccc32)cc2c(=O)n3ccccc3nc21 the results were A350 autofl 9.9e-08M*, HSD17B inh inconclusive, 4-MU autofl 1.1e-07M*, AID923 13% and HADH2 inh 19%.
For CCNc1cc2n(c(=O)n1)CCc1cc(OC)c(OC)cc1-2 the results were A350 autofl 6.2e-08M*, HSD17B inh 25µM*, 4-MU autofl 5e-08M*, AID923 3% and HADH2 inh 25µM*.
`C[C@@H](CN1CCC(Cc2ccccc2)CC1)[C@H](O)c1ccc(O)cc1` gave A350 autofl inactive, HSD17B inh -3%, 4-MU autofl inactive, AID923 -1% and HADH2 inh 8%.
For N#Cc1c(NCCN)nc(NCc2ccccc2)c2c1CCN(Cc1ccccc1)C2 the results were A350 autofl 4.3e-08M* and 4-MU autofl 2.6e-08M*.
Screening CC1=C(C(=O)Nc2cccc(C)n2)C(c2ccc3c(c2)OCO3)C2=C(CC(c3ccco3)CC2=O)N1 (stereo unspecified) returned A350 autofl 8.1e-08M*, HSD17B inh inconclusive, 4-MU autofl 8e-08M*, AID923 18% and HADH2 inh inconclusive.
For CCOC(=O)C1C(C#N)=C(N)OC(C)=C1c1ccncc1 (stereo unspecified) the results were A350 autofl 1.2e-08M*, HSD17B inh 0%, 4-MU autofl inconclusive, AID923 0% and HADH2 inh -2%.
